# Results as given in PubChem BioAssay (NCATS).
# Values joined by “and” are separate entries in the source; they are usually repeats but may differ in a detail not shown here. Equal values may be shown once. Inconclusive results are not listed. Active and inactive are the calls of the source. Unless noted, the call rests on the fitted dose curve; in most records, active means well fitted curve in either direction with a large enough effect (not every such curve was filed as active); inconclusive means small, poorly fitted or top-dose-only effect, or another doubt; inactive means flat fitted curve, though single readings scatter.
# Tests used:
# [1] = AP1 Signaling Pathway (AID 357); further: on the % scale 0 is the no-effect control and ±100 the full control effect
# How it was run: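 ME-180 cells with beta-lactamase reporter under AP-1 response element, stimulated with EC50 EGF; compounds tested in titration series, 5 h at 37 °C. CCF4 substrate added 2.5 h at room temperature; 460/530 nm emission ratio gave %activity and AC50.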
# [2] = NFAT Signaling Pathway (AID 444); conditions: Jurkat NFAT-bla M1, carbachol, beta-lactamase ratio, 5 h; at 17.2 µM (top of the series);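 further: carbachol stimulus at about its EC50 of 1 µM final; on the % scale 0 is the no-effect control and ±100 the full control effect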
# How it was run: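 Jurkat cells carrying an NFAT-driven β-lactamase reporter and co-transfected muscarinic M1 receptor were treated with compound plus carbachol (1 uM final, an EC50 level) for 5 h at 37 °C. CCF4 loading followed for 1 h at RT; 460/530 nm ratio gave %activity.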
# [3] = Stat Signaling Pathway (AID 446);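 further: ME-180 cervical cancer cells given 40 pM IL-6 alongside compound; SIE-controlled beta-lactamase reporter measured as 460/530 nm FRET emission ratio; on the % scale 0 is the no-effect control and ±100 the full control effect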
# How it was run: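 IL-6/STAT signaling read in ME-180 cells via an SIE beta-lactamase reporter. Stimulus was 40 pM IL-6 (its AC50) for 5 hrs, so both activation and inhibition register.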
# [4] = molecular target: Glucocorticoid receptor (Homo sapiens) (UniProt P04150); test: GR-GFP Redistribution (AID 450;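 active means compounds whose dose series gives a full or clear partial fitted curve of increased nuclear translocation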; further: potency means the concentration at half of the fitted maximal effect); conditions: U2OS GR-GFP nuclear translocation, laser cytometry, 2 h
# [5] = molecular target: Glucocorticoid receptor (Homo sapiens) (UniProt P04150); test: GR-EFC Redistribution (AID 451; calls by dose curve; further: potency means the concentration at half of the fitted maximal effect); conditions: CHO-K1 GR-EFC translocation, beta-gal luminescence, 2 h
# How it was run: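 CHO-K1 cells stably expressing nuclear-localized β-gal enzyme acceptor and GR fused C-terminally to the enzyme donor fragment; ligand-driven nuclear translocation restores β-gal by complementation. Compounds titrated up to 46 uM final, 2 h at 37 °C; luminescence read.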
# [6] = molecular target: Mitogen-activated protein kinase 10 (Mus musculus) (UniProt Q61831); test: JNK3 AlphaScreen Assay (AID 530);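 further: kinase came from lysate of stimulated human HepG2 cells; signal reports phosphorylation of biotinylated GST-cJun 1-79 at Ser73 with 10 µM ATP; on the % scale 0 is the no-effect control and ±100 the full control effect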
# How it was run: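 JNK3 came from HepG2 lysates pre-activated with IL-1beta and TNF-alpha and phosphorylated biotinylated GST-cJun (1-79) at 10 uM ATP, pH 7.6, room temperature. Compounds were titrated. AlphaScreen signal used anti-phospho-cJun (Ser73) antibody.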
# [7] = molecular target: 3',5'-cyclic-AMP phosphodiesterase 4B (Homo sapiens) (UniProt Q07343); test: qHTS Assay for Inhibitors of PDE-IV (AID 607; active means well fitted activation curve with a large enough effect in the main read-out, with a control signal flat, not every such curve was filed as active; further: % of control where 0% means no effect)
# How it was run: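 Live HEK293 cells with a modified cyclic nucleotide-gated (CNG) channel report intracellular cAMP via membrane-potential dye fluorescence (ex 535/em 590 nm). Endogenous PDE-IV was targeted. Compounds were tested at up to 22.9 uM final; RO 20-1724 100 uM served as control.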
# [8] = qHTS Assay for Lipid Storage Modulators (AID 1519; calls by dose curve); conditions: Drosophila S3 cells, BODIPY lipid droplet/cell ratio, laser cytometry, cells loaded with oleic acid
# How it was run: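 Cells seeded at 5,000 per well were treated with compounds over a concentration series and loaded with oleic acid (400 uM, as added). Lipid droplet fluorescence (488 nm excitation, 500-530 nm channel) was read by laser-scanning cytometry and normalized to 20 uM Triacsin C.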
# [9] = molecular target: Ubiquitin carboxyl-terminal hydrolase 1 (Homo sapiens) (UniProt O94782); test: Inhibitors of USP1/UAF1: Pilot qHTS (AID 504865; active means well fitted curve in the direction sought with a large enough effect; an effect the other way counts as inactive or inconclusive;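 further: rhodamine fluorescence freed from ubiquitin-rhodamine substrate followed over time; top concentration of the series differs between compounds; on the % scale 0 is the no-effect control and ±100 the full control effect; nearly all actives have a fitted effect of over 35% in size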)
# How it was run: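 Deubiquitinase activity followed as kinetic rhodamine fluorescence release from 150 nM Ub-Rho. 1 nM USP1/UAF1 with compound, after 15 min room-temperature preincubation, in HEPES pH 7.8 buffer containing TCEP, EDTA, BSA and Tween-20.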
# [10] = molecular target: ATP-dependent 6-phosphofructokinase (Trypanosoma brucei brucei) (UniProt O15648); test: qHTS Assay to Find Inhibitors of T. brucei phosphofructokinase: hit validation (AID 492961; active means well fitted curve in the direction sought with a large enough effect; an effect the other way counts as inactive or inconclusive)
# How it was run: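 PFK 1.25 nM, F6P 0.5 mM, ATP 0.1 mM, MgCl2 5 mM, 0.1 M TEA pH 8.0, Tween20 0.01%, BSA 0.1%; 45 min RT. ADP-Glo two-step detection, luminescence. qHTS titration; curve fitting with curve-class categorization.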
# [11] = molecular target: Luciferin 4-monooxygenase (Photinus pyralis) (UniProt P08659); test: Biochemical firefly luciferase enzyme assay for NPC (AID 624030; active means well fitted curve in the direction sought with a large enough effect; an effect the other way counts as inactive or inconclusive;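 further: purified P. pyralis luciferase at 10 nM with luciferin and ATP substrate; 0% = DMSO and -100% = full luciferase inhibition by PTC124 control; nearly all actives have a fitted effect of over 70% in size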)
# How it was run: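 Counter-screen for direct inhibition of the luciferase enzyme by approved-drug library compounds, run at 10 nM enzyme in 50 mM Tris acetate (final). Luminescence was read within 5 min of enzyme-buffer addition and normalized to PTC124 versus DMSO (0%).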
# [12] = qHTS profiling for inhibitors of Plasmodium falciparum proliferation (AID 504749; active means well fitted curve in the direction sought with a large enough effect; an effect the other way counts as inactive or inconclusive;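 further: 0% = DMSO vehicle and full inhibition = artemisinin control; nearly all actives have a fitted effect of over 60% in size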); conditions: P. falciparum in erythrocytes, SYBR Green DNA, 72 h, at 12.8 µM (top of the series)
# How it was run: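 P. falciparum-infected erythrocytes (0.3% parasitemia, 2.5% hematocrit final) were exposed to compounds for 72 h at 37 C in 5% CO2, then lysed with SYBR Green buffer overnight at room temperature; parasite DNA fluorescence was normalized to artemisinin and DMSO controls.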
# [13] = molecular target: Cytochrome P450 3A4 (Homo sapiens) (UniProt P08684); test: qHTS Assay for Activators of Cytochrome P450 3A4 (AID 885; active means well fitted curve in the direction sought with a large enough effect; an effect the other way counts as inactive or inconclusive; further: nearly all actives have a fitted effect of over 65% in size)
# How it was run: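 Quantitative HTS format: compounds preincubated with 20nM human CYP3A4 and Luciferin-PPXE substrate at KM, reaction started by NADPH regeneration, stopped after 60 min, luciferase luminescence read 20 min later.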
# [14] = molecular target: Cytochrome P450 1A2 (Homo sapiens) (UniProt P05177); test: p450-cyp1a2 (AID 410; calls by dose curve;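 further: -100% = full effect of reference inhibitor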)
# How it was run: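 Human CYP1A2 (20nM) demethylated Luciferin-ME at its Km (100uM) in 100mM KPO4. After 10 min compound preincubation, NADPH regeneration ran the reaction 60 min at room temperature. Luciferin was read by luminescence, normalized to 57 uM furafylline.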
# [15] = measured here: cell count channel max response
# [16] = measured here: lipid channel max response
# Sequence of 3',5'-cyclic-AMP phosphodiesterase 4B (Homo sapiens) (Q07343 whole entry, looked up): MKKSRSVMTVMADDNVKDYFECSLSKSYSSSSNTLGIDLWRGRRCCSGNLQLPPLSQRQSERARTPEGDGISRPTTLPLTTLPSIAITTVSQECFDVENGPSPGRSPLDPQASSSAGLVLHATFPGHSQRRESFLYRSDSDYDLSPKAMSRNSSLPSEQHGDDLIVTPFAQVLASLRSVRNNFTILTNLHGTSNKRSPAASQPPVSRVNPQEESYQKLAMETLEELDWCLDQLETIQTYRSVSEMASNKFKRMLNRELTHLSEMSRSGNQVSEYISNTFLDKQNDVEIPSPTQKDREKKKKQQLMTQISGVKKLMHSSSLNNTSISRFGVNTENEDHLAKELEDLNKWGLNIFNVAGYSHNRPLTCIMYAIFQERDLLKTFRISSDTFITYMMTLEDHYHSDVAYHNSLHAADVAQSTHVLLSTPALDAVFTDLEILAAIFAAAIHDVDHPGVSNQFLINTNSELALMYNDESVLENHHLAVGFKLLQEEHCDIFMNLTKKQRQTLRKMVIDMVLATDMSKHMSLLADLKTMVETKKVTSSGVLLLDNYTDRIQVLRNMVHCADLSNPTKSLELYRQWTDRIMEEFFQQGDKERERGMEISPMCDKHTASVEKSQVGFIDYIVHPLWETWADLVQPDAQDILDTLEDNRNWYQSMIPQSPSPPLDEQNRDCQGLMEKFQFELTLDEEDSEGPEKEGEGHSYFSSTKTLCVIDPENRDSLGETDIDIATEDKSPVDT
# Sequence of Ubiquitin carboxyl-terminal hydrolase 1 (Homo sapiens) (O94782 whole entry, looked up): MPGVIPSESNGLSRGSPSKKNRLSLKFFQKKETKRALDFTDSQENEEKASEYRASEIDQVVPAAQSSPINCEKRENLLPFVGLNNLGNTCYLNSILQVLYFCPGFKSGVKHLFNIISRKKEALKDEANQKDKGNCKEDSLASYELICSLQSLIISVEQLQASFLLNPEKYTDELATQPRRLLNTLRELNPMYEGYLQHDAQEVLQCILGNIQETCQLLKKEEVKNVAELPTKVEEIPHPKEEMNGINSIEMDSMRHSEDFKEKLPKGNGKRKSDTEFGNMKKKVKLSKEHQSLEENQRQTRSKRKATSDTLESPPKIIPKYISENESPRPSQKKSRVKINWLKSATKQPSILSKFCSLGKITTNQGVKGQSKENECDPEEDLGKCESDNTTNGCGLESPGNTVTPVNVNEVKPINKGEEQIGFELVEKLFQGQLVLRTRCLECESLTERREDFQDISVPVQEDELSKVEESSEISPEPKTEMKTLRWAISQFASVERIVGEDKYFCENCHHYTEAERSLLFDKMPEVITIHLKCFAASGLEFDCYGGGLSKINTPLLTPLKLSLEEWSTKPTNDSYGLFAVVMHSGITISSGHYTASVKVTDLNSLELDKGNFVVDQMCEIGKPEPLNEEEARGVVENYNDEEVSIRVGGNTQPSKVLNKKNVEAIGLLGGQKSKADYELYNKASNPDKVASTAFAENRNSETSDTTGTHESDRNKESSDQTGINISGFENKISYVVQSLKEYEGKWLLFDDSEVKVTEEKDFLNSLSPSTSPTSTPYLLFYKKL
# Sequence of Glucocorticoid receptor (Homo sapiens) (P04150 whole entry, looked up, the tested form may be a part): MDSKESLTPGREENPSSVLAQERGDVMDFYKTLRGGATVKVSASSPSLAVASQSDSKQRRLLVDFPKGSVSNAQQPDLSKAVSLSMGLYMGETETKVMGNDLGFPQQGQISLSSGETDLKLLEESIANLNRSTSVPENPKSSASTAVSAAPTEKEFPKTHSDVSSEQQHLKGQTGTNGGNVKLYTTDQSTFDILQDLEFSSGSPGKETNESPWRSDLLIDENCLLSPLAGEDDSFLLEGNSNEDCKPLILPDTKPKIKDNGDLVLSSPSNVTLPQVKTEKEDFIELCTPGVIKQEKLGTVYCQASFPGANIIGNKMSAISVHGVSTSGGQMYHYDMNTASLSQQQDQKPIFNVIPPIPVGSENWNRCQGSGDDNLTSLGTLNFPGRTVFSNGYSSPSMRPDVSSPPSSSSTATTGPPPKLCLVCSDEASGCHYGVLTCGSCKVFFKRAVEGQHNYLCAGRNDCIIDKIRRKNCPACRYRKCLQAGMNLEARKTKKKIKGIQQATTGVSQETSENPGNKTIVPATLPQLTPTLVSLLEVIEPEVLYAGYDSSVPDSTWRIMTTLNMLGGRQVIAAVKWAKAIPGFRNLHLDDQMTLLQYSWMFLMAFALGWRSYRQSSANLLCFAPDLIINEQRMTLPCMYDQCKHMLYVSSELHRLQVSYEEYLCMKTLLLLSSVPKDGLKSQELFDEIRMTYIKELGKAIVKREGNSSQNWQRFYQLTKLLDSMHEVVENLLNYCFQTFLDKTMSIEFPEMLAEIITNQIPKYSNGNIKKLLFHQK
# Sequence of Cytochrome P450 1A2 (Homo sapiens) (P05177 whole entry, looked up): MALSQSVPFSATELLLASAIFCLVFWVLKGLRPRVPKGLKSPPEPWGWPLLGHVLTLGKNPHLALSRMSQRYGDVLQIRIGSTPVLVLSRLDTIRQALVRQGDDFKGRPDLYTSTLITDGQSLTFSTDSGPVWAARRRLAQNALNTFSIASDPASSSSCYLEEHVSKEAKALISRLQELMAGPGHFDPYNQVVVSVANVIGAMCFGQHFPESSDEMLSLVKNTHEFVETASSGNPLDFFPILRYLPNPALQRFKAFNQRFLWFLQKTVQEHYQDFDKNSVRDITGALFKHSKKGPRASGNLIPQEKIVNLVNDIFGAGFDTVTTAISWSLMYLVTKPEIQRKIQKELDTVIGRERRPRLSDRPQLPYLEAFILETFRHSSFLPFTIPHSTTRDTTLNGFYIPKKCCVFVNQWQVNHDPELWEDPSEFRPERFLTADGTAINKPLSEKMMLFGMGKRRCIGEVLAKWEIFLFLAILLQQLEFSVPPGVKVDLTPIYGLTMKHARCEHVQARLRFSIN
# Sequence of Luciferin 4-monooxygenase (Photinus pyralis) (P08659 whole entry, looked up): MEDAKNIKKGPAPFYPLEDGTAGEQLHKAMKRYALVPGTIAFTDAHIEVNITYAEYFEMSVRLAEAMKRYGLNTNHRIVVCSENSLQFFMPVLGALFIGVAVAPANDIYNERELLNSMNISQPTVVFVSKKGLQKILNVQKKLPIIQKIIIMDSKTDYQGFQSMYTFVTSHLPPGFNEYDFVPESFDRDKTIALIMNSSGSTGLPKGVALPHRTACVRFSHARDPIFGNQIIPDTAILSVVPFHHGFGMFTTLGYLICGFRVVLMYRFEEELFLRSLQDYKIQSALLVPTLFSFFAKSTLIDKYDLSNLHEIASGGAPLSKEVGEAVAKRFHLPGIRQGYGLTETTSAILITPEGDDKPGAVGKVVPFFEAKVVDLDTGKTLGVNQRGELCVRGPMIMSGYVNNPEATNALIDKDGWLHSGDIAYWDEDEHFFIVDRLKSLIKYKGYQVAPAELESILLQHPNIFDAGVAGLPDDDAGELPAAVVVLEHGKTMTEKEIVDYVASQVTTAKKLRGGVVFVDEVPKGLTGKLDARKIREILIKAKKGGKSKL
# Sequence of Cytochrome P450 3A4 (Homo sapiens) (P08684 whole entry, looked up): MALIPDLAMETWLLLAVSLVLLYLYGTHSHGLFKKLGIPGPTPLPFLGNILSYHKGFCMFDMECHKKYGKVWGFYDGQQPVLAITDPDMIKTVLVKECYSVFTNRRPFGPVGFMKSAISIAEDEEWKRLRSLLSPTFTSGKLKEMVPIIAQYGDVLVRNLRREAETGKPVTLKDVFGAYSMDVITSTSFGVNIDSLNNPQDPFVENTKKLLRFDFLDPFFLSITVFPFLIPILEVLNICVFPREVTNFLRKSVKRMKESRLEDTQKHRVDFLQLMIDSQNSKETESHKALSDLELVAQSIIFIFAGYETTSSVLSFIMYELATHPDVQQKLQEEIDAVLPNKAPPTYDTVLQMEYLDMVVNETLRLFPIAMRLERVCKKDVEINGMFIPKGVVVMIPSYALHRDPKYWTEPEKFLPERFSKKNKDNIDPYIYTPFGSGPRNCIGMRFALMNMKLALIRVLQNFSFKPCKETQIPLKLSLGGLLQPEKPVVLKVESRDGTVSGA
# Sequence of ATP-dependent 6-phosphofructokinase (Trypanosoma brucei brucei) (O15648 whole entry, looked up): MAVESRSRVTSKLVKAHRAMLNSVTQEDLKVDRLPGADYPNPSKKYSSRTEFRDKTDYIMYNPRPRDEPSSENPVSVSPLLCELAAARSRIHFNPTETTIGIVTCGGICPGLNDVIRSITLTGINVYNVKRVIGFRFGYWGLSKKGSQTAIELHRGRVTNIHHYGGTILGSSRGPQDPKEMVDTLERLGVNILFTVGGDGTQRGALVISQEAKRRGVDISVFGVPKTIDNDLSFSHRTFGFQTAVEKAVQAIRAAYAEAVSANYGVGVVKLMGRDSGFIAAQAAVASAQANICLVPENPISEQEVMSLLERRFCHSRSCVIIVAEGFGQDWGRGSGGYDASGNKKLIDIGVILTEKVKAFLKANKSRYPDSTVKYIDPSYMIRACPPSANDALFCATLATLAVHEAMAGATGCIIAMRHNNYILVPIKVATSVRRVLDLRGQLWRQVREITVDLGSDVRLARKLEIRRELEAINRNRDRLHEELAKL
compound,measurement,setting,value
C[C@H]1CC[C@@H]2[C@@H](C)C(=O)O[C@H]3O[C@@]4(C)CC[C@H]1[C@@]32OO4,outcome,[1],inactive
same,"activity change, negative = inhibition",[2],-0.23% (inactive)
same,outcome,[3],inactive
same,Potency,[4],> 20.6 µM (inactive)
same,Potency,[5],> 20.6 µM (inactive)
same,outcome,[6],inactive
same,Potency,[7],inactive
same,"activity change, negative = inhibition",[8]; at 25.7 µM (top of the series),-3.8% (inactive)
same,max response,[8]; [15],-10.2%
same,max response,[8]; [16],-15%
same,Potency,[9],inactive
CN(C)[C@@H]1C(=O)C(C(N)=O)=C(O)[C@]2(O)C(=O)C3=C(O)c4c(O)ccc(Cl)c4[C@](C)(O)[C@H]3C[C@@H]12,outcome,[1],inactive
same,"activity change, negative = inhibition",[2],-5.59% (inactive)
same,outcome,[3],inactive
same,Potency,[4],> 20.6 µM (inactive)
same,Potency,[5],> 20.6 µM (inactive)
same,"activity change, negative = inhibition",[8]; at 25.7 µM (top of the series),0.321% (inactive)
same,max response,[8]; [15],-2.07%
same,max response,[8]; [16],-2.35%
same,Potency,[10],inactive
same,Potency,[11],inactive
same,"activity, negative = inhibition",[12]; parasite line A,-8.57% (inactive)
same,"activity, negative = inhibition",[12]; parasite line B,-7.26% (inactive)
Clc1ccc(CO[C@@H](Cn2ccnc2)c2ccc(Cl)cc2Cl)cc1,outcome,[1],inactive
same,outcome,[3],inactive
same,Potency,[4],> 20.6 µM (inactive)
same,outcome,[6],inactive
same,Potency,[13],inactive
same,"activity change, negative = inhibition",[8]; at 25.7 µM (top of the series),-6.08% (inactive)
same,max response,[8]; [15],-18.5%
same,max response,[8]; [16],-19.5%
CN1[C@@H]2CC[C@H]1CC(O)C2 (some centres not stated),Potency,[14],inactive
same,"activity change, negative = inhibition",[2],-15.4% (inactive)
same,outcome,[3],inactive
same,Potency,[7],inactive
same,"activity change, negative = inhibition",[8]; at 25.7 µM (top of the series),-5.91% (inactive)
same,max response,[8]; [15],-19.1%
same,max response,[8]; [16],-25.1%
same,Potency,[9],inactive
C(#CCN1CCCC1)CN1CCCC1,outcome,[1],inactive
same,Potency,[14],inactive
same,outcome,[3],inactive
same,Potency,[4],> 20.6 µM (inactive)
same,Potency,[5],> 20.6 µM (inactive)
same,Potency,[7],inactive
same,"activity change, negative = inhibition",[8]; at 25.7 µM (top of the series),0.99% (inactive)
same,max response,[8]; [15],10.9%
same,max response,[8]; [16],10.3%
same,Potency,[9],inactive
C[C@@H]1NCCc2cc(O)c(O)cc21,outcome,[1],inactive
same,"activity change, negative = inhibition",[2],-2.85% (inactive)
same,outcome,[3],inactive
same,Potency,[4],> 20.6 µM (inactive)
same,Potency,[5],> 20.6 µM (inactive)
same,outcome,[6],inactive
same,Potency,[7],inactive
same,"activity change, negative = inhibition",[8]; at 25.7 µM (top of the series),-2.45% (inactive)
same,max response,[8]; [15],-9.01%
same,max response,[8]; [16],-11.5%
same,Potency,[9],inactive
COc1ccc(/C=C/c2cc(O)cc(O)c2)cc1,"activity change, negative = inhibition",[8]; at 57.5 µM (top of the series),4.7% (inactive)
same,max response,[8]; [15],1.7%
same,max response,[8]; [16],6.07%
same,Potency,[9],inactive
COc1cc2c(c(OC)c1OC)-c1ccc(OC)c(=O)cc1C(NC(C)=O)CC2 (configuration not stated),"activity change, negative = inhibition",[8]; at 57.5 µM (top of the series),7.05% (inactive)
same,max response,[8]; [15],10.2%
same,max response,[8]; [16],20.2%
same,Potency,[9],inactive
COc1cc(C2c3cc4c(cc3C(O)[C@H]3COC(=O)C23)OCO4)cc(OC)c1OC (some centres not stated),"activity change, negative = inhibition",[8]; at 57.5 µM (top of the series),6.7% (inactive) and 5.22% (inactive)
same,max response,[8]; [15],-4.29% and 22%
same,max response,[8]; [16],2.15% and 29.3%
same,Potency,[9],inactive
